Laboratory results taken from the supplement of paper PMC11006884.
Targets with a hit are over-represented here; the source holds about 6,500 in all. About 2% of all pairs of compound and target were hits. Unmarked numbers belong to inactive results.

compound: COC(=O)C#Cc1ccccc1 [methyl 3-phenylpropiolate]; assay: log2 ratio of iodoacetamide-alkyne labeling of the cysteine site, DMSO over compound (competition); higher = stronger covalent engagement of the cysteine by the compound, active = 1 or more; settings: 500 µM; treatment time 1 h; system: HEK293T cell lysate
Method in brief: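 Electrophile (500 µM) or vehicle was added to HEK293T lysate (2 mg/mL) for 1 h at ambient temperature before iodoacetamide alkyne labelling (1 h) and click coupling to sCIP-TMT reagents. After pooling, overnight trypsin digestion at 37 °C, streptavidin enrichment and acid elution, peptides were measured by Orbitrap Eclipse LC-MS/MS with FAIMS and quantified in FragPipe. Each cysteine's log2 competition ratio compares mean control-channel with mean compound-channel reporter intensity, control over compound. Data came from duplicate channels across three replicates, excluding cysteines quantified in only one replicate.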

Sequence of UniProt Q96IV0 (Q96IV0 whole entry): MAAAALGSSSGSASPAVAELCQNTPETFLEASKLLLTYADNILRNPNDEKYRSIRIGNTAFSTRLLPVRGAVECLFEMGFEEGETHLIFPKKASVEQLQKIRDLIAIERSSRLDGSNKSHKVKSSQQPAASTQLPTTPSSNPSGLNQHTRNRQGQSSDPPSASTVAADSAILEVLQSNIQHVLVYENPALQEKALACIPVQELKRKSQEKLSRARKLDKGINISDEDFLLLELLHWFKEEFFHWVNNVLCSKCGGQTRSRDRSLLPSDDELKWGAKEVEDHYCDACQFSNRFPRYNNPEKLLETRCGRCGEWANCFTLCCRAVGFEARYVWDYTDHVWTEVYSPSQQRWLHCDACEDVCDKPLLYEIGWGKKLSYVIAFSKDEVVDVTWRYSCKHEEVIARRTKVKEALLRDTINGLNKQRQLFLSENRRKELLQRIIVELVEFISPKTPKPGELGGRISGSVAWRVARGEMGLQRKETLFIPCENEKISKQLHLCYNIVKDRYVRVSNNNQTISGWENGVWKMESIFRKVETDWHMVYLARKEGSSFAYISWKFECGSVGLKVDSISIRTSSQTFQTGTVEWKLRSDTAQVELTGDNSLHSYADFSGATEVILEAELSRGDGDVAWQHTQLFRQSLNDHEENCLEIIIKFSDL
Sequence of UniProt Q8NEZ3 (Q8NEZ3 whole entry): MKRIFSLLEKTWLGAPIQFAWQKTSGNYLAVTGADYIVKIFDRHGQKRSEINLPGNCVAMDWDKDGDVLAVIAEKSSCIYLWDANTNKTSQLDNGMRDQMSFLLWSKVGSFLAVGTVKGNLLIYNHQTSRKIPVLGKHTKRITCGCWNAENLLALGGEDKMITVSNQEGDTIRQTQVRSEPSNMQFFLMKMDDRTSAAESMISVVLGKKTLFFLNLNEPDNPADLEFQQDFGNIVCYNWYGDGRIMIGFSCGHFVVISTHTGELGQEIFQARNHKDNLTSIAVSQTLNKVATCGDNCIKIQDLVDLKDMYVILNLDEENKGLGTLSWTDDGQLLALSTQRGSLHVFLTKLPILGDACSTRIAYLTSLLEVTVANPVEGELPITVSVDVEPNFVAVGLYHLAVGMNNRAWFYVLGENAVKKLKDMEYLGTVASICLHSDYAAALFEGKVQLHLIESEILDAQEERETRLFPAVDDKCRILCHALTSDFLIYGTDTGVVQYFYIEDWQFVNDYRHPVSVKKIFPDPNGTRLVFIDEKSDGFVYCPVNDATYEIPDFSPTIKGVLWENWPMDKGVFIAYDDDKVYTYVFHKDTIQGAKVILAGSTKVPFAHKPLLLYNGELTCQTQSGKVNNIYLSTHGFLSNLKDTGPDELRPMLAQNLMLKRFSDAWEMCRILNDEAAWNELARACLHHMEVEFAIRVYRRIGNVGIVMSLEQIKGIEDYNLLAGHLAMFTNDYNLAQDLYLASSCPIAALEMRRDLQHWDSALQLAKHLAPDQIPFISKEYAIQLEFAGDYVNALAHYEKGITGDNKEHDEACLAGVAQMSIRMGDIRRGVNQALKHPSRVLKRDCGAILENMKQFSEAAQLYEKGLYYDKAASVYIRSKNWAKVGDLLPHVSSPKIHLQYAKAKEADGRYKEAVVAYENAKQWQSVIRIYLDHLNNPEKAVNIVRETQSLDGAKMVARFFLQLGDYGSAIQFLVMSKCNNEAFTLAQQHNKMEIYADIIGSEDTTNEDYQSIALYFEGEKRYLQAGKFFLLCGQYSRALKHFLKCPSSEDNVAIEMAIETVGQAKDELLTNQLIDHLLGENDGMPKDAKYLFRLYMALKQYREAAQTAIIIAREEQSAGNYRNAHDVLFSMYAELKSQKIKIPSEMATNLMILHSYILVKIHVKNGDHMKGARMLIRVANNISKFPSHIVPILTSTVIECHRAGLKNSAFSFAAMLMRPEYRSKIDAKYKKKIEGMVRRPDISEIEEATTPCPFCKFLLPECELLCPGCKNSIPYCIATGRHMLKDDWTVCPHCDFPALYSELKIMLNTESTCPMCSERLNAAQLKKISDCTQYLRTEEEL
Sequence of UniProt Q5T5Y3 (Q5T5Y3 whole entry, looked up): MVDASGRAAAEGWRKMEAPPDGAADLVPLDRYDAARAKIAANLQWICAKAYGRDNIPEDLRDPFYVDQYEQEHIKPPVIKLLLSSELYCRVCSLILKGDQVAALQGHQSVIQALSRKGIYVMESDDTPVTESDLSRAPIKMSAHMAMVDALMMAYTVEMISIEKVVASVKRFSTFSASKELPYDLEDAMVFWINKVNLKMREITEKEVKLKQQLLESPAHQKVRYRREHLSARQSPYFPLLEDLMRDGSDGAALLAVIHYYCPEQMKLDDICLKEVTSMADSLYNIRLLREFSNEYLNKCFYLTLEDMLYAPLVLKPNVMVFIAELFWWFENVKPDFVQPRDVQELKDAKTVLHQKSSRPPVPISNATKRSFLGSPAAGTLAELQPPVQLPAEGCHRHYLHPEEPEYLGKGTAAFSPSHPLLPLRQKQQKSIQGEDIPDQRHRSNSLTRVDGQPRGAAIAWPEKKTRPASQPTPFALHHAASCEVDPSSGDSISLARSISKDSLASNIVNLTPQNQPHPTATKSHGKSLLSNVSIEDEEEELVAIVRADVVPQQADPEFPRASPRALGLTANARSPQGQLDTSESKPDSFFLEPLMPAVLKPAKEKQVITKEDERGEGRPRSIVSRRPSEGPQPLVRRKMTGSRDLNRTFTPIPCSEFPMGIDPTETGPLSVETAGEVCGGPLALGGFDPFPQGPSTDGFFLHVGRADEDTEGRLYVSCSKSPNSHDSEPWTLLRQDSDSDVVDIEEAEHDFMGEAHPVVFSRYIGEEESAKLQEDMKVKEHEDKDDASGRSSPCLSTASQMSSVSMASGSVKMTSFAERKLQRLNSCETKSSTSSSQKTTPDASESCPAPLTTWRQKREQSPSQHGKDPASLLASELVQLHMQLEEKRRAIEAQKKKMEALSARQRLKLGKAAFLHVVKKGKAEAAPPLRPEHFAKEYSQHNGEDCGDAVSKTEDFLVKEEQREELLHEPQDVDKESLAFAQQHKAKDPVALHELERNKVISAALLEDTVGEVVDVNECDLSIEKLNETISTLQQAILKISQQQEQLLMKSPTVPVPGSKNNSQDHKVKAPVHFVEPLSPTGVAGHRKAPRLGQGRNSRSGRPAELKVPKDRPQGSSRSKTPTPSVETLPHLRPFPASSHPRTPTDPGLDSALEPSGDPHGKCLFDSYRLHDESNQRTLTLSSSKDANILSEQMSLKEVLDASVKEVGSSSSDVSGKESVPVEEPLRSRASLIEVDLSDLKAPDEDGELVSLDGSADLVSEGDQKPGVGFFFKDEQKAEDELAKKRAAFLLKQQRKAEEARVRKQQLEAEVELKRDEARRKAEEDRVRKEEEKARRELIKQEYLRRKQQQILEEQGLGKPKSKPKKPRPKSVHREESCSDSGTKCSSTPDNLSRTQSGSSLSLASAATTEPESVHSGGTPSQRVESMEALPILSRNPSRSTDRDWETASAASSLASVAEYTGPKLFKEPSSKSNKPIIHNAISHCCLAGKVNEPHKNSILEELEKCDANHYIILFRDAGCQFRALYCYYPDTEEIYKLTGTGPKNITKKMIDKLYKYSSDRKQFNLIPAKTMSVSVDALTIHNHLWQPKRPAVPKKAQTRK

Compared with AKT1S1 C61 (UniProt Q96B36), UniProt Q9BPX6_C83 is higher in “log2 ratio of iodoacetamide-alkyne labeling” value (from here on “log2 ratio”): 0.266 for the first, 0.582 for the second.

Compared with NGLY1 C197 (UniProt Q96IV0), THOC2 C743 (UniProt Q8NI27) is higher in “log2 ratio” value: 0.0457 for the first, 0.442 for the second.

First: IPO4 C350 (UniProt Q8TEX9)
Second: SECISBP2L C544 (UniProt Q93073)
Sequence of UniProt Q93073 (Q93073 whole entry): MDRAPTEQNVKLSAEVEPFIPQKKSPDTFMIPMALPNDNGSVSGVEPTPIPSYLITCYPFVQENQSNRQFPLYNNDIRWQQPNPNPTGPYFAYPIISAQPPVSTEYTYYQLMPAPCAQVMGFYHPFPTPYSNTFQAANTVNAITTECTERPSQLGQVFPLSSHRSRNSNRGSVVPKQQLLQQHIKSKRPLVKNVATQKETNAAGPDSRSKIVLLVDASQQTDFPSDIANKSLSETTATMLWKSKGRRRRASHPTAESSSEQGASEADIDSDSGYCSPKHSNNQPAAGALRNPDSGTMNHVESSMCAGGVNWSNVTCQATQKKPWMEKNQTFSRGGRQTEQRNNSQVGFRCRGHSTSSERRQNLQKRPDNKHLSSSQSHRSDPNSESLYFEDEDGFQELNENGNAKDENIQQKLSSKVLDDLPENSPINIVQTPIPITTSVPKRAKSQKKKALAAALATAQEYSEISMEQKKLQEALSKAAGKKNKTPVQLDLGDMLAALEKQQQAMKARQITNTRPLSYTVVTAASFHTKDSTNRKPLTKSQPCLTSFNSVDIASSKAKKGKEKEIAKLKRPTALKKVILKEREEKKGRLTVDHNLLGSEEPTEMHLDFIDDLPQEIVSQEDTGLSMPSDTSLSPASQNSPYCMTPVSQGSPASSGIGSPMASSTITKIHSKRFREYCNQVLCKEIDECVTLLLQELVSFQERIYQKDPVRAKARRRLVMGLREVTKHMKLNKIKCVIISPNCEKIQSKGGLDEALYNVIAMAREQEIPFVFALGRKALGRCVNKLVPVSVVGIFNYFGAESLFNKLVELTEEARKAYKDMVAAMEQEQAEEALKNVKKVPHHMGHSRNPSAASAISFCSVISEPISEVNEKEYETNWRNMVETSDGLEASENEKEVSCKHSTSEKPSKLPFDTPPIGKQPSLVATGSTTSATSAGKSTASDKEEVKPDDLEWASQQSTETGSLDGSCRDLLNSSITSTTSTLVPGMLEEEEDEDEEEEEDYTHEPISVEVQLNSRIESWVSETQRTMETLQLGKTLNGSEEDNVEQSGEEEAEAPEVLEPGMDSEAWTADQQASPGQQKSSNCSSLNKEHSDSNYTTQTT
The “log2 ratio” value of the first is higher: 0.564 for the first, 0.341 for the second.

WDR19 C1332 (UniProt Q8NEZ3) and DDX1 C110 (UniProt Q92499) are within 0.2 log units of each other in “log2 ratio” value: 0.441 for the first, 0.315 for the second.

SNF8 C72 (UniProt Q96H20) and ARL6IP6 C48 (UniProt Q8N6S5) are within 0.2 log units of each other in “log2 ratio” value: 0.2 for the first, 0.392 for the second.

CISD2 C92 (UniProt Q8N5K1) and UniProt Q7RTV0_C11 are within 0.2 log units of each other in “log2 ratio” value: 0.0262 for the first, -0.0735 for the second.

First: RDH13 C30 (UniProt Q8NBN7)
Sequence of UniProt Q8NBN7 (Q8NBN7 whole entry): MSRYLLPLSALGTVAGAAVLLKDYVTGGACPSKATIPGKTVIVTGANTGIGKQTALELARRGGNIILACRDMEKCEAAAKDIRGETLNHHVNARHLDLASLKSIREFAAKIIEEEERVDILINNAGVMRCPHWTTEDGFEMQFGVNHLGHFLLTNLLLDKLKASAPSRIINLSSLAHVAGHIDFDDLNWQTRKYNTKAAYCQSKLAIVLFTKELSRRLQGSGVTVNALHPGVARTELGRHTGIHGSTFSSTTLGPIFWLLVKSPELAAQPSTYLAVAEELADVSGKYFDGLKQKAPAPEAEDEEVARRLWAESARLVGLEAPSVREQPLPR
Second: EP400 C162 (UniProt Q96L91)
The “log2 ratio” value of the first is lower: 0.116 for the first, 0.339 for the second.

ZNF428 C93 (UniProt Q96B54) and TRUB1 C269 (UniProt Q8WWH5) are within 0.2 log units of each other in “log2 ratio” value: 0.191 for the first, 0.163 for the second.

UniProt Q7LBC6_C1451 and ARID2 C1512 (UniProt Q68CP9) are within 0.2 log units of each other in “log2 ratio” value: 0.513 for the first, 0.438 for the second.

Compared with NIPBL C1876 (UniProt Q6KC79), OSBPL9 C720 (UniProt Q96SU4) is lower in “log2 ratio” value: 0.17 for the first, -0.0484 for the second.

Going from UniProt Q8WZA9_C373 to CAND1 C413 (UniProt Q86VP6), the “log2 ratio” value falls from 0.706 to 0.304.

PIK3R4 C899 (UniProt Q99570) and MYBBP1A C1031 (UniProt Q9BQG0) are within 0.2 log units of each other in “log2 ratio” value: 0.087 for the first, 0.225 for the second.

Going from INTS1 C1701 (UniProt Q8N201) to UniProt Q7RTV0_C46, the “log2 ratio” value rises from -0.0332 to 0.211.

DARS2 C371 (UniProt Q6PI48) and LARP1 C502 (UniProt Q6PKG0) are within 0.2 log units of each other in “log2 ratio” value: 0.442 for the first, 0.269 for the second.

TET2 C332 (UniProt Q6N021) and TSR2 C17 (UniProt Q969E8) are within 0.2 log units of each other in “log2 ratio” value: 0.594 for the first, 0.599 for the second.

MASTL C285 (UniProt Q96GX5) was tested, and the “log2 ratio” value was 1.02 (active).
For PHF3 C1616 (UniProt Q92576), the “log2 ratio” value was 1.14 (active).
With CAMSAP1 C1379 (UniProt Q5T5Y3) the “log2 ratio” value was 1.45 (active).
With BEND3 C95 (UniProt Q5T5X7) the “log2 ratio” value was 1.11 (active).
With NEK9 C25 (UniProt Q8TD19) the “log2 ratio” value was 1.21 (active).
